# Source: PubChem BioAssay
# JMJD2A Tudor – blocks the human JMJD2A Tudor domain; O75164; AlphaScreen JMJD2A-Tudor / H3K4me3 peptide binding; Potency, µM (titrated, usually from 114 µM), without a hit: at the top dose activity change, negative = inhibition, actives largely listed as inhibitors; 4.4% of 390,000 active; further: potency means the concentration at half of the fitted maximal effect; on the % scale 0 is the no-effect control and ±100 the full control effect; nearly all actives have a fitted effect of over 50% in size
# BAZ2B block – BAZ2B (human) inhibition | AlphaScreen BAZ2B-H3K14Ac peptide displacement | Potency, µM (series often up to 114 µM), for inactives: at the top dose activity change, negative = inhibition, most hits filed as inhibitors | 4.4% of 360,000 active; further: potency means the concentration at half of the fitted maximal effect; on the % scale 0 is the no-effect control and ±100 the full control effect; nearly all actives have a fitted effect of over 60% in size
#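 Multi-concentration screen (max 110 uM) measuring displacement of acetylated histone H3 peptide from BAZ2B by AlphaScreen, using 50 nM protein, 50 nM peptide and 10 ug/mL streptavidin donor plus Ni-chelate acceptor beads.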
# PI5P4K alpha inh – inhibitors of human PI5P4K alpha; AID 652105; P48426; PI5P4Kalpha enzyme, ADP-Glo luminescence, 60 min; stronger effect = lower value; max response, %; 1.2% of 330,000 active; active means max response of -50% or lower; inconclusive means between -30% and -50%; inactive means -30% or higher; further: value at the top dose of about 77 µM; on the % scale 0 is the no-effect control and ±100 the full control effect
#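 Controls without substrate or without enzyme flank wells where PI5P4Kalpha converts substrate using 5 microM ATP (final). Incubation lasts 60 minutes at room temperature; ADP formed is read by ADP-Glo luminescence.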
# PLK1 PBD inh – PLK1 (human) polo-box domain binding inhibition; P53350; Plk1 PBD binding of FITC phosphopeptide, fluorescence polarization; Potency, µM, for the others: max response, negative = inhibition, actives largely listed as inhibitors; 2.8% of 360,000 active; AID 720504; further: potency means the concentration at half of the fitted maximal effect; series mostly up to about 57 µM; on the % scale 0 is the no-effect control and ±100 the full control effect; nearly all actives have a fitted effect of over 65% in size
# GCN5L2 inh-1 – GCN5L2 (KAT2A) acetyltransferase inhibition. Q92830. Potency, µM (series often up to 58.9 µM), without a hit: at the top dose activity change, negative = inhibition, actives largely listed as inhibitors. GCN5L2 HAT assay, ThioGlo1 CoA-SH fluorescence. 0.21% of 390,000 active. AID 504327; further: potency means the concentration at half of the fitted maximal effect; on the % scale 0 is the no-effect control and ±100 the full control effect
# Target sequence (Q92830 whole entry, looked up): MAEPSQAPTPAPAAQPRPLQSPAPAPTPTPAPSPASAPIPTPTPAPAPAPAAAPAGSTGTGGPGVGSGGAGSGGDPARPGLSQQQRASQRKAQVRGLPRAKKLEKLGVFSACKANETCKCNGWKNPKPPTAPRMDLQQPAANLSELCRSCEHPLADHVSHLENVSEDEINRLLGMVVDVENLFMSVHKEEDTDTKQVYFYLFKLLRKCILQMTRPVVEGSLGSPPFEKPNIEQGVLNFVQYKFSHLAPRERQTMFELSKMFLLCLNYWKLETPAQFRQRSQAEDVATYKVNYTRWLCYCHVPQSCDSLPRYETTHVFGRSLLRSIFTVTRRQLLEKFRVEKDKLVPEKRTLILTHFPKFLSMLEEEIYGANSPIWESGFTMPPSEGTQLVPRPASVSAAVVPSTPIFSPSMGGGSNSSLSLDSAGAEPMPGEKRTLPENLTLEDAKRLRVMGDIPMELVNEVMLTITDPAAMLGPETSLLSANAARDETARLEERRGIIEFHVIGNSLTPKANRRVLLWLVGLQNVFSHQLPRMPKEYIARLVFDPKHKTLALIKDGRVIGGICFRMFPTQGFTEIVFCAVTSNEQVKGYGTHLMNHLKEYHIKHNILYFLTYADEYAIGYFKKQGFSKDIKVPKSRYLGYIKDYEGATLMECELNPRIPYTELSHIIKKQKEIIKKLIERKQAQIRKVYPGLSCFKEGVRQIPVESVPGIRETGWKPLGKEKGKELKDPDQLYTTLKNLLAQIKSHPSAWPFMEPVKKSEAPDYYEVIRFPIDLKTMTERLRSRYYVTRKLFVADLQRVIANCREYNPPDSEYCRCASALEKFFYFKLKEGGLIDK
#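 Compounds, pin-transferred from DMSO stocks, meet 20nM GCN5L2 for 15 min before the reaction begins with H3(1-25) peptide (75uM) and acetyl-CoA (70uM). Thiol-reactive ThioGlo1 reports CoA release over 20 min at room temperature.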
# HP1b chromo inh – blocks HP1-beta chromodomain binding to methylated histone tails; 0.56% of 390,000 active; P83916; AID 540317; Potency, µM (series often up to 114 µM), for inactives: at the highest dose activity change, negative = inhibition, actives largely listed as inhibitors; AlphaScreen HP1-beta / biotin-H3K9me3 peptide binding; further: potency means the concentration at half of the fitted maximal effect; nearly all actives have a fitted effect of over 70% in size
#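 AlphaScreen: HP1-beta (50 nM) preformed 30 min with biotin-H3(1-18)K9me3 peptide (50 nM) in PBS pH 7.4, 0.01% Tween-20. Compound added for 30 min at RT, then streptavidin donor/nickel chelate acceptor beads (10 ug/mL) for 30 min.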
# GCN5L2 inh-2 – human KAT2A HAT inhibition, hit confirmation. GCN5L2 HAT, ThioGlo1 CoA fluorescence, 20 min. 70% of 140 active. AID 588347. shares compounds with GCN5L2 inh-1. Potency, µM, most hits filed as inhibitors
# ME-1 growth – inhibitors of ME-1 leukemia cell proliferation, CBFb-RUNX1 project. Potency, µM (series often up to 56.1 µM), inactives show at the highest dose activity change, negative = inhibition, actives largely listed as inhibitors. AID 504370. shares compounds with BAZ2B block. ME-1 cell proliferation, ATP luminescence, 48 h. 20% of 140 active
# ADP-Glo interf – interferes with ADP-Glo detection without enzyme present | shares compounds with PI5P4K alpha inh | ADP-Glo detection counter-screen, luciferase luminescence, no enzyme | Potency, µM (series often up to 76.9 µM), for inactives: at the top dose activity change, negative = inhibition, actives largely listed as inhibitors | 1,100 tested, under 10 active | AID 743285
# TbPYK inh – Trypanosoma brucei pyruvate kinase inhibition, cherry-pick confirmation; shares compounds with PLK1 PBD inh; recombinant TbPYK, Kinase-Glo ATP luminescence; Potency, µM (series often up to 76.9 µM), for inactives: at the highest dose activity change, negative = inhibition, actives largely listed as inhibitors; 67% of 890 active; further: potency means the concentration at half of the fitted maximal effect; on the % scale 0 is the no-effect control and ±100 the full control effect; nearly all actives have a fitted effect of over 70% in size
# TbPYK orthogonal – inhibits T. brucei pyruvate kinase in orthogonal ADP-Glo assay. AID 720584. recombinant TbPYK, ADP-Glo luminescence, 60 min. Potency, µM (highest dose often 76.9 µM), without a hit: top-dose activity change, negative = inhibition, hits mostly inhibitors. 62% of 890 active. shares compounds with PLK1 PBD inh; further: potency means the concentration at half of the fitted maximal effect; on the % scale 0 is the no-effect control and ±100 the full control effect; nearly all actives have a fitted effect of over 75% in size
# * = called active by the depositor; u = inconclusive; x = no result given; [ ] = dose if it differs, or a comment. Compounds with a hit are over-represented: about 7% of the library has one in this group of screens. Unless noted, the call rests on the fitted dose curve; in most records, active means well fitted curve in the direction sought with a large enough effect; inconclusive means small, poorly fitted or top-dose-only effect, or another doubt; inactive means no such curve, though single readings can be large; an effect the other way counts as inactive or inconclusive.
SMILES,JMJD2A Tudor,BAZ2B block,PI5P4K alpha inh,PLK1 PBD inh,GCN5L2 inh-1,HP1b chromo inh,GCN5L2 inh-2,others
Cc1nn(-c2ccccc2)c(N)c1-c1ccccc1,-16.2%,-13.9%,2.4,-4.6%,-13.5%,31.8%,x,
COc1cc(C(=S)N2CCOCC2)cc(OC)c1OC(=O)c1ccccc1Cl,x,x,-6.9,u,x,x,x,
CN=c1nc(-c2ccccc2)n(-c2ccccc2)s1,22.4µM*,8.91µM*,-85.8*,2.99µM*,2.24µM*,7.08µM*,2.57*,TbPYK inh=0.891µM*;TbPYK orthogonal=1.78µM*
CN(C)C(=O)CCCCCCCCC(=O)N(C)C,0.7%,-5.0%,0.3,2.1%,-14.5%,20.9%,x,
Cc1c2cnn(CC(=O)Nc3c(F)c(F)cc(F)c3F)c(=O)c2c(C)n1Cc1ccccc1F,u,56.2µM*,-56.3*,u,12.6µM*,-15.9%,20.4*,ADP-Glo interf=4.0%
CCCCN(CCCC)CC(O)Cn1cc(/C=C/C(=O)c2ccccc2)c2ccccc21 (centres undefined),u,-26.1%,x,x,-7.5%,24.4%,x,
CCCC(=O)Nc1ccc(-c2cn3cccnc3n2)cc1,-14.4%,6.2%,3.4,-1.9%,31.6µM*,18.8%[57 µM],20.4*,
CC(C)(O)C1Cc2cc(/C=C/C(=O)O)c(O)cc2O1 (centres undefined),3.98µM*,20µM*,-66.4*,2.99µM*,10µM*,u,9.13*,TbPYK inh=12.6µM*;TbPYK orthogonal=14.1µM*
CC(NC(=O)c1sc2cc([N+](=O)[O-])ccc2c1Cl)C(C)(C)C (centres undefined),50.1µM*,-15.8%,-51.7*,1.19µM*,u,6.31µM*,3.63*,ADP-Glo interf=-3.0%;TbPYK inh=3.98µM*;TbPYK orthogonal=11.2µM*
c1ccc2sc(SN3CCOCC3)nc2c1,39.8µM*,3.0%,-76.3*,21.2µM*,u,u,14.5*,TbPYK inh=28.2µM*;TbPYK orthogonal=35.5µM*
O=C(NNS(=O)(=O)c1ccc(F)c(Cl)c1)c1cccc(S(=O)(=O)N2CCOCC2)c1,-7.7%,-6.3%,2.0,-12.2%,-7.1%,25.7%,x,
O=C1CCC(C(=O)Nc2cccc(S(=O)(=O)Nc3ccccc3F)c2)=NN1,u,x,-12.0,2.38µM*,u,u,11.5*,TbPYK inh=6.31µM*;TbPYK orthogonal=6.31µM*
COP(=O)(OC)C(=NNS(=O)(=O)c1ccc(C)cc1)c1ccccc1,x,x,-4.3,-26.1%,x,x,x,
COc1cc(Br)c(CC(=O)NC2CC2)cc1OC,-9.2%,0.2%,-5.5,6.5%,4.1%,-3.4%,x,
O=C(Nc1ccc2nc(-c3ccco3)c(-c3ccco3)nc2c1)NC1CC1,20µM*,11.2µM*,-74.6*,u,8.91µM*,35.5µM*,20.4*,
CCOC(=O)c1cc2nc(OCC)nc(OCC)c2[nH]1,-11.7%,x,1.7,1.1%,x,20.6%[57 µM],x,
CCN(CC(=O)Nc1ccc(NC(C)=O)cc1)C(=O)c1ccc(NC2CC2)c([N+](=O)[O-])c1,-17.1%,-36.1%,4.9,-0.6%,-4.3%,6.5%,x,
Cc1cc(C(=O)NC2Cc3ccccc3C2)c(C)o1,-16.9%,-12.2%,-3.5,-14.1%,-3.0%,14.8%,x,ME-1 growth=-39.0%[25.6 µM]
Cc1ccc(N(CCC#N)C(=O)CSc2ccc3c(c2)OCCO3)cc1,-5.8%,-0.4%,4.1,u,29.7%,13.0%,x,
NC(=O)c1nn2c(C(F)(F)F)cc(-c3ccc(Br)cc3)nc2c1Cl,-13.0%,5.9%,x,x,12.4%,6.7%,x,
N#Cc1c(-c2ccccc2)nc(SCc2cccc(Cl)c2)[nH]c1=O,-21.4%,-15.2%,-22.3,26.7µM*,u,1.2%,18.2*,
COc1ccccc1C(C(=O)NC1CCCC1)N(C(=O)c1csnn1)C1CC1 (centres undefined),-17.3%,2.6%,11.2,-8.0%,-8.7%,25.8%,x,
COc1cc2c(cc1OC)-c1nnnn1C(C)(C)C2,-2.6%,-1.1%,x,-3.5%,1.7%,38.5%,x,
O=C(CSc1n[nH]c(-c2cccnc2)n1)Nc1ccccc1,-5.1%,11.2%,1.9,-0.7%,4.1%,53.0%,x,
Cc1ccc(C2=NOC(=O)/C2=C\C=C\c2ccccc2)cc1,50.1µM*,35.5µM*,u,1.68µM*,25.1µM*,-29.6%,u,
SMILES,JMJD2A Tudor,BAZ2B block,PI5P4K alpha inh,PLK1 PBD inh,GCN5L2 inh-1,HP1b chromo inh,GCN5L2 inh-2,others
CN1CCN(NC(=O)c2cn(-c3ccccc3)nc2-c2cccs2)CC1,-10.1%,-21.5%,0.9,u,-1.3%,55.8%,x,
O=C(Nc1cccc(C(F)(F)F)c1)c1ccc2nc(-c3ccco3)c(-c3ccco3)nc2c1,20µM*,50.1µM*,-101.8*,5.32µM*,u,-91.8%,18.2*,
Cc1nc(-c2cc(C#N)c(Sc3ccc(Cl)cc3Cl)nc2C)cs1,18.3%,15.1%,21.7,-6.0%,-24.9%,53.0%,x,
COC(=O)c1ccc2nc(-c3ccco3)c(Cc3ccccc3C(F)(F)F)n2c1,x,x,-3.6,u,x,x,x,TbPYK inh=u;TbPYK orthogonal=u
COc1ccc(NC(=O)CSCC(=O)OCc2cccc(OC)c2OC)cc1,-14.5%,13.7%,5.5,-5.8%,-4.4%,13.7%,x,
Cc1cccc(C)c1-n1cccc1/C=C1\SC(=S)N(c2cccc(C(=O)O)c2)C1=O,u,50.1µM*,u,u,31.6µM*,u,20.4*,
Cc1nc2nc(-c3cccs3)cn2nc1C,-7.6%[57.1 µM],10.3%,-14.1,29.9µM*,u,-5.2%,36.3*,
